Laboratory results reported in PubChem BioAssay AID1347056 (Sanford-Burnham Center for Chemical Genomics, 2019).
The whole screen tested about 360,000 compounds, of which about 3,600 (1%) were called active. For the sample, actives were picked, then their nearest neighbours and some compounds at random. A number with no mark means an inactive call.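 The calls were made as follows: active = compounds whose plate-normalised and pattern-corrected inhibition of the luciferase reporter signal at the single screening dose is 50% or more; inactive = the rest.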

experiment: TROY pathway blockers in reporter cells – Q293 LMP1-TROYcd cells, NF-kB luciferase, uHTS, primary screen (AID 1347056); settings: 4 h, at 10 µM, active compounds read high

Structure (SMILES) | inhibition
O=C(CN(c1cc(C(F)(F)F)ccc1Cl)S(=O)(=O)c1ccccc1)NCc1cccnc1 | 0.66%
C/C(=N\NC(=O)Cc1ccccc1[N+](=O)[O-])c1cccnc1 | -4.21%
O=C1CSC(=O)N1CCOCCN1C(=O)CSC1=O | -11.1%
CC1(C)Cc2c(sc(NC(=O)C(=O)NCC3CCCO3)c2C(=O)O)CO1 (stereo unspecified) | -13.6%
Cc1ccc2nc(-c3ccc(NC(=O)c4cccnc4)cc3)oc2c1 | 50.8% (active)
CCOC(=O)c1c(C)oc2cc(Sc3ccccc3)c(O)c(O)c12 | -45.5%
O=C(NCCOc1ccccc1F)Nc1ccc(Br)cc1 | -33.8%
COC(=O)[C@]1(C)N[C@H](CN(C)C(=O)c2ccc(C(C)(C)C)cc2)[C@@H]2C(=O)N(C)C(=O)[C@@H]21 | -13.4%
C=CCSc1nc2c(c(=O)[nH]1)C(C(C)C)C(C#N)=C(N)O2 (stereo unspecified) | 9.46%
CCc1ccc(C(CNc2nc(C(F)(F)F)nc3ccccc23)N(C)C)cc1 (stereo unspecified) | 4.28%
CC(=O)c1cc(NC(=O)c2ccccc2)c(=O)oc1/C=C/N(C)C | 7.35%
COc1cc(N2C(=O)CSC2=S)cc(OC)c1OC | 33.1%
CCCS(=O)(=O)N1CCC(C(=O)NCCc2ccc(OC)c(OC)c2)CC1 | 0.11%
c1c2c(cc3sc(N4CCCCC4)nc13)OCCO2 | 72.6% (active)
COc1cccc(N2C(=O)CC(N3CCc4ccccc4C3)C2=O)c1 (stereo unspecified) | 2.65%
Cc1ccccc1CN(c1ccc(C(=O)NCC2CCCO2)cc1)S(C)(=O)=O (stereo unspecified) | -8.79%
COc1ccc(S(=O)(=O)N(C)C[C@H]2Oc3ccc(NS(=O)(=O)c4cccs4)cc3CC(=O)N([C@H](C)CO)C[C@H]2C)cc1 | -24.6%
NS(=O)(=O)c1cccc(NC(=O)COC(=O)c2cc([N+](=O)[O-])ccc2N2CCCC2)c1 | -3.22%
O=C(CNC(=O)OCc1ccccc1)Oc1cc2oc(=O)cc(-c3ccccc3)c2cc1Cl | 50.4% (active)
CCCCn1c(N)c(N(CCC(C)C)C(=O)c2ccc(COc3ccccc3)o2)c(=O)[nH]c1=O | -19.5%
Cc1csc(NC(=O)CSc2nc(=O)cc(N)n2-c2ccc(F)cc2)n1 | -68.1%
COc1ccc(CNC(=O)CN2C(=O)c3ccccc3S2(=O)=O)cc1 | 9.08%
Cc1cccc(NC(=O)CSc2nc3[nH]ncc3c(=O)[nH]2)c1 | 80.2% (active)
CCOc1ccc(-c2cc(C(=O)N/N=C/c3ccc(O)cc3)c3ccccc3n2)cc1 | 42.4%

Structure (SMILES) | inhibition
Cc1cc(OC(=O)c2ccc(OC(C)C)cc2)c([N+](=O)[O-])c(=O)[nH]1 | -22.1%
C=CCSc1nsc(NC(=O)Nc2cccc(C(C)=O)c2)n1 | 55.9% (active)
CN(C(=O)Nc1ccc(Cl)cc1)n1cnc2ccccc2c1=O | -48.7%
CCN(CCCNC(=O)c1ccc2c(c1)NC(=O)CN2C)c1cccc(C)c1 | 71.7% (active)
CCOC(=O)/C(C#N)=C\c1c(C)cc(C)c(COC(C)=O)c1C | -28.3%
COc1cc2c(C(=O)O)c(C)n(C)c2c2ccccc12 | 6.89%
Cc1nc2sccn2c(=O)c1S(=O)(=O)NCCc1ccccc1 | -4.17%
Cc1ccc(OCCCC(=O)Nc2ccc3c(c2)OCCO3)cc1 | 17.8%
Cc1ccc(NC(=O)Cc2nnc(SCC(=O)Nc3nncs3)n2C)cc1 | -1.88%
COc1cccc(NC(=O)Nc2ccc(F)cc2)c1 | -52.4%
O=C(NC(=S)Nc1ccccc1C(=O)O)c1ccc(-c2ccc(Br)cc2)o1 | 79.8% (active)
COc1cccc2cc(C(=O)N3CCN(C(=O)c4ccccc4)CC3)c(=O)oc12 | -10%
Cc1ccccc1NS(=O)(=O)CCCCC(Cl)(Cl)Cl | 5.02%
COc1cccc(OCc2cc(/C=N/NC(=O)c3nc(Cl)c(Cl)c(N)c3Cl)ccc2OC)c1 | 11.1%
c1ccc(CSc2ncnc3c2sc2nc(N4CCOCC4)c4c(c23)CCCC4)cc1 | 60.3% (active)
CCOC(=O)N1CCN(CC(=O)c2ccc3c(c2)CCN3)CC1 | 2.97%
CCN1CCN(C(=O)CCN2C(=O)c3ccccc3C2=O)CC1 | 13.8%
O=C(Cc1ccc(Cl)cc1)NC1CCS(=O)(=O)C1 (stereo unspecified) | 3.91%
CC(Sc1nncn1C)C(=O)Nc1cc(C(F)(F)F)ccc1N1CCOCC1 (stereo unspecified) | -8.48%
O=C(CN1CCOCC1)Nc1c(Cl)cc(Cl)cc1Cl | -5.43%
O=S(=O)(Cc1cc(Sc2ccccc2)nc(-c2ccccc2)n1)c1ccccc1 | -3.96%
O=C(Nc1ccc2ccccc2c1)Nc1ccc2snnc2c1 | 69.7% (active)
CCN(CC)CCNC(=O)c1sc2ncn(CC(=O)Nc3ccc(C)c(Cl)c3)c(=O)c2c1C | 6.8%
COc1ccc(-c2c(C)cc3oc(=O)cc(-c4ccccc4)c3c2C)cc1OC | 1.76%

Structure (SMILES) | inhibition
CCN(CCCNC(=O)CCn1c(=O)[nH]c2ccsc2c1=O)c1ccccc1 | 0.42%
COc1cccc(NC(=O)N(C)C[C@@H]2Oc3ncc(Br)cc3C(=O)N([C@@H](C)CO)C[C@H]2C)c1 | -0.54%
N#CC(Cc1cc2ccccc2n1S(=O)(=O)c1ccccc1)OCc1ccccc1 (stereo unspecified) | -2.35%
O=C(O)CSCC(=O)Nc1ccc(C(F)(F)F)cc1 | 5.82%
CN(C)C(=O)c1cccc(-c2cnc3sc(NCc4ccc5c(c4)OCO5)nn23)c1 | 51.8% (active)
CCCCSc1nnc2c(n1)OC=Nc1ccccc1-2 | -39.1%
CCN1CCN(CCNC(=O)c2ccc3c(c2)NC(=O)/C(=C\c2cccc(Cl)c2)S3)CC1 | 2.74%
S=C(NCCCc1cnc[nH]1)NCCCN(Cc1ccc(Cl)c(Cl)c1)c1ccc(Br)cn1 | 8.84%
CN1CCN(S(=O)(=O)c2cccc(C(=O)Nc3sccc3C#N)c2)CC1 | -0.51%
O=C(CNCc1ccc(F)cc1)Nc1ccccc1-c1ccccc1 | 25.9%
Cc1cccc2nc(CSc3nc4[nH]ncc4c(=O)n3-c3cccc(Cl)c3)cc(=O)n12 | 35.3%
COC(=O)c1sc(NC(=O)c2ccc(OC)cc2OC)nc1C | 66.7% (active)
C/C(=C\c1ccccc1)C1NC(=O)c2c(sc3c2CCCC3)N1 (stereo unspecified) | 67.6% (active)
Cc1csc(NC(=O)NC2(C(F)(F)F)Oc3ccccc3O2)n1 | -1.84%
Cc1cc(C(=O)COC(=O)CNC(=O)c2ccc(F)cc2)c(C)n1Cc1ccco1 | 71.1% (active)
COc1cc(/C(=C/c2ccccc2)c2ccccc2)c2c(c1)oc1ccccc12 | 0.46%
Cc1ccc(C(=O)N/C(=C\c2ccc(F)cc2)C(=O)NCCN2CCOCC2)cc1 | -5.95%
Cc1cnc(CN(C)C(=O)CC2C(=O)NCCN2Cc2cccc(F)c2F)[nH]1 (stereo unspecified) | 3.88%
COc1ccc(C2=NOC(C(=O)NCc3ccco3)C2)cc1OC (stereo unspecified) | 14.5%
CC1CCc2c(sc(NC(=O)c3ccc(Cn4cc(Br)cn4)o3)c2C(N)=O)C1 (stereo unspecified) | -4.02%
Cc1ccnc(NC(=O)C(C)N2C(=O)c3ccccc3C2=O)c1 (stereo unspecified) | -1.82%
CC(=O)C1=C(O)C(=O)N(c2ccc(Br)cc2)C1c1ccc([N+](=O)[O-])cc1 (stereo unspecified) | -18.5%
Cc1cc(C)c2c(=O)[nH]c(SCC(=O)Nc3ccc(Br)cc3)nc2n1 | 10.6%
